# Results filed as inconclusive are left out. Entries that show only a call come without a potency. A number with no mark means an inactive call. Activity calls are given as the source filed them. Unless noted, calls come from the whole dose curve; as a rule, active = well fitted curve in the direction sought with a large enough effect in the repeat runs; inconclusive = weak or mixed curves; inactive = no such curve, though single readings can be large; an effect the other way counts as inactive or inconclusive.
# Legend:
# [1] = qHTS assay to identify small molecule antagonists of the estrogen related receptor (ERR) signaling pathway from Tox21 library - cell viability counter screen (AID 1224834); note: nearly all actives have a fitted effect of over 30% in size; note: potency is the fitted concentration of half-maximal effect
# Outline: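 ERR cells, 2,000/well; 6 h settle at 37 C/5% CO2; pin-tool compound transfer in DMSO; 17.5 h at 37 C; CellTiter-Fluor, 30 min; fluorescence intensity.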
# [2] = biological target: Luciferin 4-monooxygenase (Photinus pyralis) (UniProt P08659); experiment: qHTS assay to identify small molecule inhibitors of firefly luciferase (AID 1224835); note: nearly all actives have a fitted effect of over 25% in size; note: potency is the fitted concentration of half-maximal effect; for activity change, negative = inhibition: series mostly up to about 120 µM
# Outline: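 Quantitative HTS format; KM concentrations of both substrates. Purified P. pyralis FLuc activity quantified from luminescence images.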
# [3] = qHTS assay to identify small molecule agonists of the constitutive androstane receptor (CAR) signaling pathway - cell viability counter screen (AID 1224836); note: nearly all actives have a fitted effect of over 45% in size; note: potency is the fitted concentration of half-maximal effect; for viability change, negative = cytotoxic: series mostly up to about 92 µM
# Outline: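 Cell viability multiplexed with the CAR agonist screen: CellTiter-Fluor fluorescence after 23 hr at 37 C. HepG2-CYP2B6-hCAR cells got compounds at 15 concentrations with PK11195 at 0.75 uM final.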
# [4] = qHTS assay to identify small molecule antagonists of the constitutive androstane receptor (CAR) signaling pathway - cell viability counter screen (AID 1224837); note: nearly all actives have a fitted effect of over 45% in size; note: potency is the fitted concentration of half-maximal effect; for activity change, negative = cytotoxicity: series mostly up to about 92 µM
# Outline: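 Viability was measured with CellTiter-Fluor in a HepG2 line carrying stably transfected hCAR and a CYP2B6-2.2kb construct. Cells were exposed for 23 hr at 37 C to 15 compound concentrations with 50 nM CITCO as agonist.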
# [5] = biological target: Nuclear receptor subfamily 1 group I member 3 (Homo sapiens) (UniProt Q14994); experiment: qHTS assay to identify small molecule antagonists of the constitutive androstane receptor (CAR) signaling pathway (AID 1224838);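 note: HepG2 cells stably expressing hCAR with CYP2B6 luciferase reporter stimulated by CITCO; nearly all actives have a fitted effect of over 40% in size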; note: potency is the fitted concentration of half-maximal effect
# Outline: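 Antagonist mode used CITCO at a final 50 nM to activate CAR in human hepatoma HepG2 cells carrying stable hCAR and a 2.2 kb CYP2B6 promoter-luciferase construct. Compounds were tested at 15 concentrations over 24 h, with luminescence as the end point.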
# [6] = biological target: Nuclear receptor subfamily 1 group I member 3 (Homo sapiens) (UniProt Q14994); experiment: qHTS assay to identify small molecule agonists of the constitutive androstane receptor (CAR) signaling pathway (AID 1224839); note: nearly all actives have a fitted effect of over 15% in size; note: potency is the fitted concentration of half-maximal effect; for activation: series mostly up to about 92 µM
# Outline: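 Luminescent ONE-Glo read-out after 24 hr, 37 C exposure of double-stable HepG2-CYP2B6-hCAR reporter cells to a 15-point compound series, in the presence of 0.75 uM PK11195 (final).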
# [7] = qHTS assay to identify small molecule antagonists of the estrogen related receptor signaling pathway with the pleiotropic PPARgamma coactivator (PGC) from Tox21 10K library - cell viability counter screen (AID 1224840; active = well fitted cell-killing curve with a large enough effect in the repeat runs, not every such curve was filed as active; note: nearly all actives have a fitted effect of over 40% in size; note: potency is the fitted concentration of half-maximal effect)
# Outline: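 Multiplexed viability counter screen in the PGC/ERR cell line: cells treated with DMSO-dissolved compounds for 17.5 hours at 37 C, then viability measured as CellTiter-Fluor fluorescence.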
# [8] = qHTS assay to identify small molecule antagonists of the estrogen related receptor signaling pathway with the pleiotropic PPARgamma coactivator (PGC) from Tox21 10K library (AID 1224841; call rule not given here; note: actives are mostly falling curves and most rising ones were filed inactive; nearly all actives have a fitted effect of over 50% in size; note: potency is the fitted concentration of half-maximal effect; for activity, negative = inhibition: series mostly up to about 92 µM)
# Outline: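 Steps: plate 2,000 PGC/ERR cells per well; incubate 6 h at 37 C with 5% CO2; transfer compounds from DMSO stocks by pin tool; incubate 18 h at 37 C; add One-Glo; measure luminescence 30 min later.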
# [9] = qHTS assay to identify small molecule agonists of the estrogen related receptor signaling pathway with the pleiotropic PPARgamma coactivator (PGC) from Tox21 10K library (AID 1224842); note: nearly all actives have a fitted effect of over 15% in size; note: potency is the fitted concentration of half-maximal effect
# Outline: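 PGC/ERR reporter cells (NTP line) were seeded 2,000 per well, rested 6 h at 37 C/5% CO2, then pin-dosed with compounds in DMSO for 18 h at 37 C; luciferase read by One-Glo luminescence after 30 min at room temperature.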
# [10] = biological target: Thyrotropin receptor (Homo sapiens) (UniProt P16473); experiment: qHTS assay to identify small molecule agonists of the thyroid stimulating hormone receptor (TSHR) signaling pathway (AID 1224843; calls by dose curve; note: nearly all actives have a fitted effect of over 45% in size)
# Outline: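 Using 15 concentrations per compound in triplicate, cAMP production was monitored in TSHR-HEK293 cells after 30 min compound incubation at RT; HTRF reagents followed, with fluorescence intensity recorded after 1 h.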
# Chain of Luciferin 4-monooxygenase (Photinus pyralis) (P08659 whole entry, looked up): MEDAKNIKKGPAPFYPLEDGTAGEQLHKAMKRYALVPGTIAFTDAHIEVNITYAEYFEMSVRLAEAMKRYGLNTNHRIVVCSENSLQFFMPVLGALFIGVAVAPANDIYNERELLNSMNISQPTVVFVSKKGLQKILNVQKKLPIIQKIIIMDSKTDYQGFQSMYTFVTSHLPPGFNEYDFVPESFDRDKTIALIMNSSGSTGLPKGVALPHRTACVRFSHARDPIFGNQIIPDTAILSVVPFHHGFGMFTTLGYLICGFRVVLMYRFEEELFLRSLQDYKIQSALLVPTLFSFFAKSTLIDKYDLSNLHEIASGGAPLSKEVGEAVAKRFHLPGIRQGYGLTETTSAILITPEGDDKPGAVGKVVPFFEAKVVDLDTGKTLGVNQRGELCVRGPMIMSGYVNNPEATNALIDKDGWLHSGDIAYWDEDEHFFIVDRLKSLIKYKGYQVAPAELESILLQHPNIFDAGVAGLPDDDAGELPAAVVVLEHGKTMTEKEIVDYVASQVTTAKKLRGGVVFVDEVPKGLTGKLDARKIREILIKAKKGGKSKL
# Chain of Thyrotropin receptor (Homo sapiens) (P16473 whole entry, looked up): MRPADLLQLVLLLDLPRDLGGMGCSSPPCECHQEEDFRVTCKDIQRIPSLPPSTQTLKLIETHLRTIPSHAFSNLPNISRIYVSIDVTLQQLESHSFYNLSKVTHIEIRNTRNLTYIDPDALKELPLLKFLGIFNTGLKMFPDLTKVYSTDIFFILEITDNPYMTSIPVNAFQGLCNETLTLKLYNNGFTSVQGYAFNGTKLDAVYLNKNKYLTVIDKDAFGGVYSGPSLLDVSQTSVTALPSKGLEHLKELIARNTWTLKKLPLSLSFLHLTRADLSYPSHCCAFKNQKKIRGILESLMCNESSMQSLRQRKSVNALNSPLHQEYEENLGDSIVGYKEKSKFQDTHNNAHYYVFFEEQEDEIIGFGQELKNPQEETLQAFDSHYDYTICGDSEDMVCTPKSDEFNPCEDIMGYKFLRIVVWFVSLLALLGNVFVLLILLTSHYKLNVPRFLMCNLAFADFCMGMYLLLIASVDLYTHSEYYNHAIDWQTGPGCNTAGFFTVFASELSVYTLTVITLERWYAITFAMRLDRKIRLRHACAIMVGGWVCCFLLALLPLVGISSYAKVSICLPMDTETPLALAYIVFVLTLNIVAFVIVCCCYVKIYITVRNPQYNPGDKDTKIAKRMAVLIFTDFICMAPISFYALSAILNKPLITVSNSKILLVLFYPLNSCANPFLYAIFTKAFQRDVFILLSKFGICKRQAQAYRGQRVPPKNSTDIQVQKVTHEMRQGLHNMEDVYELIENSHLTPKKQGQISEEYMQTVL
# Chain of Nuclear receptor subfamily 1 group I member 3 (Homo sapiens) (Q14994 whole entry, looked up): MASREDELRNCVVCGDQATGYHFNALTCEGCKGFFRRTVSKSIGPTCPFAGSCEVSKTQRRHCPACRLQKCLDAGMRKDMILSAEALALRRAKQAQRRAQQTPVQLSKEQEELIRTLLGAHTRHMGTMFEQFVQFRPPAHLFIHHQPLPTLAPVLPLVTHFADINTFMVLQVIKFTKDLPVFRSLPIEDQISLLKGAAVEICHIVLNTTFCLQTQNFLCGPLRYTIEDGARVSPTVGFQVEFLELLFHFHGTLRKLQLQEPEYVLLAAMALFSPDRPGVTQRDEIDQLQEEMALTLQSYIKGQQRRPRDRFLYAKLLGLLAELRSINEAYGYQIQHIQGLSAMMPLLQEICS
SMILES,Potency [1],Potency [2],Potency [3],Potency [4],Potency [5],Potency [6],Potency [7],Potency [8],Potency [9],Potency [10],"viability change, negative = cytotoxic [1]","activity change, negative = inhibition [2]","viability change, negative = cytotoxic [3]","activity change, negative = cytotoxicity [4]","activity, negative = inhibition [5]","viability change, negative = cytotoxic [7]",activation [10]
Cc1c(C2(c3cc(Br)c(O)c(Br)c3C)OS(=O)(=O)c3ccccc32)cc(Br)c(O)c1Br,14.9 µM (active),8.67 µM (active),14.9 µM (active),18.8 µM (active),11.8 µM (active),inactive,18.8 µM (active),11.8 µM (active),inactive,–,–,–,–,–,–,–,–
CC(=O)OC(C)C[N+](C)(C)C (centres undefined),inactive,inactive,inactive,inactive,inactive,inactive,inactive,inactive,inactive,–,–,–,–,–,–,–,–
CCc1ccc(C)cc1,inactive,inactive,inactive,inactive,inactive,inactive,inactive,–,–,–,–,–,–,–,–,–,–
CC[C@H]1OC(=O)[C@H](C)[C@@H](O[C@H]2C[C@@](C)(OC)[C@@H](O)[C@H](C)O2)[C@H](C)[C@@H](O[C@@H]2O[C@H](C)C[C@H](N(C)C)[C@H]2O)[C@](C)(O)C[C@@H](C)C(=O)[C@H](C)[C@@H](O)[C@]1(C)O,inactive,inactive,inactive,inactive,inactive,inactive,inactive,–,–,inactive,–,–,–,–,–,–,–
CCNc1nc(N)nc(Cl)n1,inactive,inactive,inactive,inactive,24.3 µM (active),inactive,inactive,inactive,inactive,inactive,–,–,–,–,–,–,–
OCC(CO)n1cnc(-c2ccc(F)cc2)c1-c1ccnc(Oc2ccccc2)n1,inactive,inactive,inactive,inactive,inactive,inactive,inactive,–,inactive,inactive,–,–,–,–,–,–,–
CC[C@@H](CO)NCCN[C@@H](CC)CO,inactive,inactive,inactive,inactive,inactive,inactive,inactive,inactive,inactive,inactive,–,–,–,–,–,–,–
CC(C)(C)CCCCCCOC(=O)c1ccccc1C(=O)OCCCCCCC(C)(C)C,inactive,inactive,inactive,inactive,inactive,inactive,inactive,–,inactive,inactive,–,–,–,–,–,–,–
CC(CO)(CO)C(=O)O,inactive,inactive,inactive,inactive,inactive,inactive,inactive,inactive,inactive,–,–,–,–,–,–,–,–
COC1CCC=CO1 (centres undefined),inactive,inactive,inactive,inactive,inactive,inactive,inactive,inactive,inactive,inactive,–,–,–,–,–,–,–
CC(=O)OCC(=O)[C@@]1(OC(C)=O)[C@@H](C)C[C@H]2[C@@H]3C[C@H](F)C4=CC(=O)C=C[C@]4(C)[C@@]3(F)[C@@H](O)C[C@@]21C,inactive,inactive,inactive,inactive,inactive,inactive,inactive,–,–,–,–,–,–,–,–,–,–
O=C(O)CCC(=O)OC[C@@H](NC(=O)C(Cl)Cl)[C@H](O)c1ccc([N+](=O)[O-])cc1,inactive,inactive,inactive,inactive,inactive,inactive,inactive,–,–,–,–,–,–,–,–,–,–
Nc1ccc(NC(=O)c2ccc(N)cc2)cc1,inactive,40 µM (active),inactive,inactive,inactive,inactive,inactive,inactive,inactive,–,–,–,–,–,–,–,–
COc1cc(NS(=O)(=O)c2ccc(N)cc2)nc(C)n1,inactive,inactive,inactive,inactive,inactive,inactive,inactive,inactive,inactive,inactive,–,–,–,–,–,–,–
CC1CCCC(=O)C1=O (centres undefined),inactive,inactive,inactive,inactive,inactive,inactive,inactive,–,–,–,–,–,–,–,–,–,–
CC(=O)N[C@@H](Cc1ccc(O)cc1)C(=O)O,inactive,inactive,inactive,inactive,inactive,inactive,inactive,inactive,inactive,inactive,–,–,–,–,–,–,–
CC(C)CC(O)CC(C)C,inactive,inactive,inactive,inactive,inactive,inactive,inactive,inactive,inactive,inactive,–,–,–,–,–,–,–
O=C(O)c1ccc(O)cc1O,inactive,inactive,inactive,inactive,inactive,inactive,inactive,inactive,inactive,inactive,–,–,–,–,–,–,–
[Cl][Nd]([Cl])[Cl],inactive,39.9 µM (active),inactive,inactive,inactive,inactive,inactive,inactive,inactive,inactive,–,–,–,–,–,–,–
CC(=O)OCC1=C(C(=O)O)N2C(=O)[C@@H](NC(=O)CSc3ccncc3)[C@H]2SC1,inactive,inactive,inactive,inactive,inactive,inactive,inactive,inactive,inactive,inactive,–,–,–,–,–,–,–
c1ccc(CNc2ncnc3c2ncn3C2CCCCO2)cc1 (centres undefined),inactive,39.9 µM (active),inactive,inactive,inactive,9.69 µM (active),inactive,–,–,–,–,–,–,–,–,–,–
Nc1c(Cl)cc(Cl)cc1[N+](=O)[O-],inactive,inactive,inactive,inactive,inactive,inactive,inactive,inactive,5.45 µM (active),inactive,–,–,–,–,–,–,–
CC12CC3CC(C)(C1)CC(N)(C3)C2,inactive,inactive,inactive,inactive,inactive,inactive,inactive,inactive,inactive,inactive,–,–,–,–,–,–,–
Oc1ccc2c(c1)Cc1ccccc1-2,inactive,31.7 µM (active),inactive,inactive,inactive,61.1 µM (active),inactive,inactive,inactive,inactive,–,–,–,–,–,–,–

SMILES,Potency [1],Potency [2],Potency [3],Potency [4],Potency [5],Potency [6],Potency [7],Potency [8],Potency [9],Potency [10],"viability change, negative = cytotoxic [1]","activity change, negative = inhibition [2]","viability change, negative = cytotoxic [3]","activity change, negative = cytotoxicity [4]","activity, negative = inhibition [5]","viability change, negative = cytotoxic [7]",activation [10]
CCN(Cc1cccc(S(=O)(=O)O)c1)c1ccc(C(=C2C=CC(=[N+](CC)Cc3cccc(S(=O)(=O)O)c3)C=C2)c2ccc(O)cc2S(=O)(=O)[O-])cc1,16.6 µM (active),10.8 µM (active),16.6 µM (active),29.5 µM (active),11.7 µM (active),inactive,33.1 µM (active),16.6 µM (active),inactive,–,–,–,–,–,–,–,–
CCO[Si](C)(CCCOCC1CO1)OCC (centres undefined),inactive,inactive,inactive,inactive,inactive,inactive,inactive,inactive,inactive,inactive,–,–,–,–,–,–,–
CCOCCC(=O)OCC,inactive,inactive,inactive,inactive,inactive,inactive,inactive,–,–,–,–,–,–,–,–,–,–
CN1C(CSCC(F)(F)F)Nc2cc(Cl)c(S(N)(=O)=O)cc2S1(=O)=O (centres undefined),inactive,inactive,inactive,inactive,inactive,inactive,inactive,–,inactive,inactive,–,–,–,–,–,–,–
C=Cc1ccc(OC(C)=O)cc1,inactive,inactive,inactive,inactive,inactive,inactive,inactive,inactive,inactive,inactive,–,–,–,–,–,–,–
Nc1ccc(F)cc1,inactive,inactive,inactive,inactive,inactive,inactive,inactive,inactive,inactive,–,–,–,–,–,–,–,–
CC1CCc2nccnc21 (centres undefined),inactive,inactive,inactive,inactive,inactive,inactive,inactive,inactive,inactive,–,–,–,–,–,–,–,–
O=C(Oc1ccccc1)c1ccc2ccccc2c1O,inactive,2.52 µM (active),inactive,inactive,inactive,54.5 µM (active),inactive,inactive,9.69 µM (active),–,–,–,–,–,–,–,–
CCCCCCCCCCCCCC(=O)OCC(O)CO (centres undefined),inactive,inactive,inactive,inactive,inactive,inactive,inactive,inactive,inactive,inactive,–,–,–,–,–,–,–
O=C(O)c1cccc(Oc2ccccc2)c1,inactive,inactive,inactive,inactive,inactive,inactive,inactive,inactive,inactive,inactive,–,–,–,–,–,–,–
CCOC(=O)C(C)O (centres undefined),inactive,inactive,inactive,inactive,inactive,inactive,inactive,–,–,–,–,–,–,–,–,–,–
CC1CCCO1 (centres undefined),inactive,inactive,inactive,inactive,inactive,inactive,inactive,–,–,–,–,–,–,–,–,–,–
COc1ccc(/C=C/C(=O)c2ccc(OC)cc2OC)cc1,inactive,17.4 µM (active),inactive,inactive,inactive,21.1 µM (active),inactive,inactive,inactive,inactive,–,–,–,–,–,–,–
CC(C)c1ccc(C#N)cc1,inactive,inactive,inactive,inactive,inactive,inactive,inactive,inactive,inactive,inactive,–,–,–,–,–,–,–
CC(C)(C)C1(CCc2ccc(Cl)cc2)CO1 (centres undefined),inactive,inactive,inactive,inactive,inactive,inactive,inactive,–,–,inactive,–,–,–,–,–,–,–
CSSc1ccoc1C,inactive,inactive,inactive,inactive,inactive,inactive,inactive,–,–,inactive,–,–,–,–,–,–,–
O=C1OC[C@H](Cc2cccc(O)c2)[C@H]1Cc1cccc(O)c1,inactive,inactive,inactive,inactive,inactive,inactive,inactive,–,–,inactive,–,–,–,–,–,–,–
O=NN(CCCl)C(=O)NCCCl,inactive,inactive,inactive,inactive,inactive,–,inactive,inactive,inactive,inactive,–,–,–,–,–,–,–
CCC(Cl)CC(Cl)C(Cl)C(Cl)C(Cl)C(C)Cl (centres undefined),–,–,–,–,–,2.65 µM (active),–,–,–,–,-2.15% [at 19 µM],-6.92% [at 23.6 µM],-5.9% [at 19 µM],-3.5% [at 19 µM],94.1% [at 19 µM],-3.01% [at 19 µM],15.8% [at 19 µM]
CC(=O)C(C)=O,inactive,inactive,inactive,inactive,inactive,inactive,inactive,–,–,inactive,–,–,–,–,–,–,–
O=S(=O)(Cl)c1c(Cl)cccc1Cl,inactive,inactive,inactive,inactive,inactive,inactive,inactive,–,–,inactive,–,–,–,–,–,–,–
FC(F)(F)C(F)(F)C(F)(F)C(F)(F)CCI,inactive,inactive,inactive,inactive,inactive,inactive,inactive,–,–,inactive,–,–,–,–,–,–,–
CC(C(=O)O)c1ccc(C(=O)c2cccs2)cc1 (centres undefined),inactive,inactive,inactive,inactive,inactive,inactive,inactive,–,–,inactive,–,–,–,–,–,–,–
Cc1ccc(N(CCO)CCO)cc1,inactive,inactive,inactive,inactive,inactive,inactive,inactive,–,–,inactive,–,–,–,–,–,–,–

# Reference: PubChem BioAssay (Tox21)
